Results published in PubChem BioAssay.
Results filed as inconclusive are left out. The source made the active and inactive calls.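 The calls were made as follows, unless noted: active = response below a set limit, under 55% cells CD8-positive and vesicle-bound, and CD8 cells' 90th-percentile brightness under 279; inactive = the rest.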

Legend:
[1] = rapamycin-like changes in RPL19A-GFP expression – cell-based, S. cerevisiae, multiplex flow cytometry, primary screen (AID 1862; in the data active = percent of DMSO control GFP below about 86%;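 also: lower values mimic rapamycin by blocking the RPL19A rise seen in DMSO cells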); details: S. cerevisiae RPL19A-GFP strain, flow cytometry fluorescence, 3 h; at 10 µM; stronger effect = lower value
[2] = TOR pathway GLN3 branch reporter MEP2-GFP changes – S. cerevisiae, multiplex flow cytometry, primary screen (AID 1867;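 active = GFP response, as percent of the DMSO control, above the screen-wide mean plus 3 SD, about 139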;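 also: median GFP channel fluorescence of barcode-gated MEP2-GFP cells measured by flow cytometry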); details: S. cerevisiae MEP2-GFP strain, 3 h, at 10 µM, stronger effect = higher value, 100% means same as DMSO wells
[3] = TOR pathway RTG branch CIT2 reporter changes – S. cerevisiae, GFP fusion, multiplex flow cytometry, primary screen (AID 1870;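 active = percent response above a set limit, the screen-wide mean plus 3 SD, cut at about 130% in these data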;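 also: barcoded CIT2-GFP strain pooled with four other GFP strains with rapamycin as positive control; median GFP fluorescence per well over plate mean of DMSO wells so 100% = DMSO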); details: S. cerevisiae CIT2-GFP expression, 3 h, at 10 µM, stronger effect = higher value
[4] = TOR pathway LAP4-GFP level changes – S. cerevisiae, multiplex flow cytometry, primary screen (AID 1873;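 active = GFP signal, as percent of the solvent control, above the screen mean plus 3 SD, about 149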); details: S. cerevisiae LAP4-GFP expression, 3 h, at 10 µM, stronger effect = higher value
[5] = yeast AGP1-GFP level changes, GLN3 branch – cell-based, multiplex flow cytometry, S. cerevisiae, primary screen (AID 1887;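 active = GFP signal above the screen-wide mean plus 3 SD, that is over about 124.5% of the solvent control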;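 also: AGP1-GFP fusion strain of S. cerevisiae within a five-strain barcoded multiplex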); details: 3 h, at 10 µM, stronger effect = higher value
[6] = reduced mouse 2C T cell binding to pMHC/ICAM-1 vesicles – MLPCN validation set, flow cytometry, LFA-1/ICAM-1 modulator project, pilot screen (AID 2523); details: 2C mouse CD8+ T cells, at 7 µM, stronger effect = lower value; double positive events: measured here: CD8+/vesicle+ event percentage;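 as to vesicle binding response: mean PE anti-B7-1 fluorescence of CD8+ cells relative to row control; 100% = QL9-loaded vesicles with DMSO vehicle in the same plate row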
[7] = biological target: Integrin beta-1 (Homo sapiens) + Integrin alpha-4 (Homo sapiens) (UniProt P13612+P05556); assay: alpha4beta1 integrin LIBS antibody binding reduction – U937 cells, HUTS-21 mAb, flow cytometry, validation set, VLA-4 allosteric modulator project, pilot screen (AID 2674;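 active = inhibition above 50%, about 3 SD of the validation set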;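 also: antibody binding induced by the VLA-4 ligand LDV present at three times its Kd; 0% = LDV ligand with antibody and no compound and 100% = antibody without LDV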); details: HUTS-21 LIBS mAb binding, at 6.7 µM, stronger effect = higher value, binding induced by LDV ligand
[8] = calorie-restriction mimetic ROS inhibitors, yeast – validation compound set, pilot screen (AID 2706;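 active = superoxide response below 65% of plate, a cut near 3 SD across the whole screen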;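 also: yeast exposed to compound for one week at 30 degrees C before staining; 100% = mean of all compound wells on the same plate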); details: S. cerevisiae aging, superoxide DHE fluorescence; at 10 µM; stronger effect = lower value
[9] = biological target: Beta-adrenergic receptor kinase 1 (Homo sapiens) (UniProt P25098); assay: GRK2 binders displacing RNA aptamer, biochemical, validation, human GRK2, bead flow cytometry (AID 488806;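 active = aptamer binding inhibition above 30%, about 3 SD of noise from non-fluorescent compounds; inactive = inhibition at or below 30%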); details: bead-bound GRK2, FAM-aptamer displacement, at 10 µM, stronger effect = higher value
[10] = biological target: Beta-2 adrenergic receptor (Homo sapiens) (UniProt P07550); assay: agonist-induced loss of surface beta2AR – cell-based, FAP fluorogen, flow cytometry, validation set, pilot screen (AID 504459;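 active = percent response above 42, roughly 3 SD of non-fluorescent test compounds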;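 also: agonist-driven loss of surface beta2AR via internalization measured by FAP dye flow cytometry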); details: Am2.2-beta2AR cells, at 10 µM, stronger effect = higher value
[11] = biological target: AP-2 complex subunit beta (Homo sapiens) (UniProt P63010); assay: beta-arrestin/AP2 interaction blockers – biochemical, validation set, GST-AP2 beads, flow cytometry, pilot screen (AID 504541;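 active = inhibition above 54%, about 3 SD of non-fluorescent compounds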;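 also: AP2 carries R879A mutation and is captured from E. coli lysate; bead-bound FITC arrestin peptide fluorescence measuring arrestin peptide binding to AP2; 0% = DMSO wells and 100% = excess unlabeled arrestin peptide control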); details: FITC arrestin peptide, at 10 µM, stronger effect = higher value, AP2 beta2 appendage fragment, R879A mutant
[12] = cytosolic pH regulators acting via V-ATPase – S. cerevisiae, pHLuorin, HTS validation (AID 504600; in the data active = response above about 15%;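 also: plate controls were DMSO for no effect and reference compound for full effect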); details: V-ATPase proton transport, at 10 µM, stronger effect = higher value
[13] = system: anti-desmoglein-3 scFv antibody binding to human DSG3; assay: blockers of pathogenic pemphigus antibody–desmoglein-3 binding – biochemical, validation compound set, bead-based, flow cytometry, pilot screen (AID 588368;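 active = binding below the plate cutoff, the plate median minus 3 SD, with a reading above zero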;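 also: signal is the median channel fluorescence of bead-bound GFP antibody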); details: Protein G beads, DSG3-Fc, scFv-GFP binding, at 10 µM, stronger effect = lower value
[14] = Nile Red efflux blockade in pump-expressing yeast – validation compound set, multiplex, phenotypic, pilot screen (AID 588506;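 active = efflux inhibition above 0.42, the validation set average plus 4 SD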;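 also: Nile Red retained in cells so higher fluorescence means more efflux inhibition; 0 = negative control wells and 1 = enniatin B 25 µM full block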); details: S. cerevisiae pump-expressing triplex, Nile Red efflux flow cytometry; at 10 µM; stronger effect = higher value; the pumps come from Candida albicans
[15] = biological target: ATP-binding cassette sub-family B member 6 (Homo sapiens) (UniProt Q9NP58); assay: blockers of ABCB6-driven porphyrin uptake – K562-ABCB6 cells, flow cytometry, validation set, pilot screen (AID 588550;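 active = inhibition above the screen-wide mean plus 3 SD, about 51%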;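 also: 0% = DMSO wells and 100% = benzethonium chloride 70 µM positive control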); details: K562-ABCB6 porphyrin accumulation, 1 h, at 10 µM, stronger effect = higher value
[16] = AML differentiation inducers, ER-HoxA9 marrow cells – cell-based, GFP/MAC1 double positive, flow cytometry, validation set, primary screen (AID 588685;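 active = differentiation response of at least 50%, scaled between solvent and reference control, from cells with both markers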;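 also: compound exposure lasts four days before antibody staining and flow analysis; 0% = DMSO wells and 100% = 5 µM fulvestrant positive control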); details: stronger effect = higher value, normalized: vehicle 0, fulvestrant 100

Integrin beta-1 (Homo sapiens) + Integrin alpha-4 (Homo sapiens), sequence (P05556 whole entry, looked up): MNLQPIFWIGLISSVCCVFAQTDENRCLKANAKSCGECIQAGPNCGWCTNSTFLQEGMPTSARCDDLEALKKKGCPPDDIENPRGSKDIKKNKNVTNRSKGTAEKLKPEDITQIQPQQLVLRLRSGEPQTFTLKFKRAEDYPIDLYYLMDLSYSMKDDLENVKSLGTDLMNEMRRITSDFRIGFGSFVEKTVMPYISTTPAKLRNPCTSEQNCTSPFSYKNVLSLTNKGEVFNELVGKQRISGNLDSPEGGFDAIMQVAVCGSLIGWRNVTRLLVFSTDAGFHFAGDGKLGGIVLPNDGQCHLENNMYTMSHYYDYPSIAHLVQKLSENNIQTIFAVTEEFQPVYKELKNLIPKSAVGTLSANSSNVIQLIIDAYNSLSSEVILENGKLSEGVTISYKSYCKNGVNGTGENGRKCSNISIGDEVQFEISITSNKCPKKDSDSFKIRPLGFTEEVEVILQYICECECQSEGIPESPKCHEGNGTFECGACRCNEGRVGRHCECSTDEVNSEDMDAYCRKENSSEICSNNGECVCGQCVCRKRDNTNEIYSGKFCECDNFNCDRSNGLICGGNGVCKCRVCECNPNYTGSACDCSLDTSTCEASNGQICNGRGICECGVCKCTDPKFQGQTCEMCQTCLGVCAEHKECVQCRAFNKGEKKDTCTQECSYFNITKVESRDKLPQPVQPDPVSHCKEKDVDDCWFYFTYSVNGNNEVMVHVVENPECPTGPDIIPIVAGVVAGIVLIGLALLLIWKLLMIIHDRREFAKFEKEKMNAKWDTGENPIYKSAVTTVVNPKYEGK
Integrin beta-1 (Homo sapiens) + Integrin alpha-4 (Homo sapiens), sequence (P13612 whole entry, looked up): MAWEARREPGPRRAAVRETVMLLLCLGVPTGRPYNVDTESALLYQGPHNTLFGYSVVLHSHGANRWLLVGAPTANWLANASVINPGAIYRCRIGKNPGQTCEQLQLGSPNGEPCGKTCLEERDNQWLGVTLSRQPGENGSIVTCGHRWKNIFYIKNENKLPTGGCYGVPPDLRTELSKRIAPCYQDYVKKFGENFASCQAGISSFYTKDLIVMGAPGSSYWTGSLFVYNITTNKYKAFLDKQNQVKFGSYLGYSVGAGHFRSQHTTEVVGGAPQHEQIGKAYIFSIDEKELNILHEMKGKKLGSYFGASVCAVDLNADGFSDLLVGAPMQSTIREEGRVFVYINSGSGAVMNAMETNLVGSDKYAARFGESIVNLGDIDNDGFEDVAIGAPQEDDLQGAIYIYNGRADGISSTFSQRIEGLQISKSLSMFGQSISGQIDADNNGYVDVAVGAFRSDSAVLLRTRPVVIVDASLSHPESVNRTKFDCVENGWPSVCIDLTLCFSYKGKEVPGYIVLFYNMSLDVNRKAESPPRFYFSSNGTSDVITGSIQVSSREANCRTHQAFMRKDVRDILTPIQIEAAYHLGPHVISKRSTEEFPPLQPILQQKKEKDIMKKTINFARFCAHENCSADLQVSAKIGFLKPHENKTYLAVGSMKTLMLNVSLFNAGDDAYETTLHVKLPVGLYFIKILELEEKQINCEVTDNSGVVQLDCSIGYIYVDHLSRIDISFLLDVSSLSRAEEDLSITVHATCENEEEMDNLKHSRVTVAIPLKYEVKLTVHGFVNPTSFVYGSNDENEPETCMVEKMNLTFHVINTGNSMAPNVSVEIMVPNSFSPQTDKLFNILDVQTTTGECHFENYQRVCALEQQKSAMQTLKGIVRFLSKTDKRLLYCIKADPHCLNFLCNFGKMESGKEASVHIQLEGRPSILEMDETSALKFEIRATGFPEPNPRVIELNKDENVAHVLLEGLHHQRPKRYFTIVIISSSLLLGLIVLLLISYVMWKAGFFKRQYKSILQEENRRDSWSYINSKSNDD
Beta-2 adrenergic receptor (Homo sapiens), sequence (P07550 whole entry, looked up): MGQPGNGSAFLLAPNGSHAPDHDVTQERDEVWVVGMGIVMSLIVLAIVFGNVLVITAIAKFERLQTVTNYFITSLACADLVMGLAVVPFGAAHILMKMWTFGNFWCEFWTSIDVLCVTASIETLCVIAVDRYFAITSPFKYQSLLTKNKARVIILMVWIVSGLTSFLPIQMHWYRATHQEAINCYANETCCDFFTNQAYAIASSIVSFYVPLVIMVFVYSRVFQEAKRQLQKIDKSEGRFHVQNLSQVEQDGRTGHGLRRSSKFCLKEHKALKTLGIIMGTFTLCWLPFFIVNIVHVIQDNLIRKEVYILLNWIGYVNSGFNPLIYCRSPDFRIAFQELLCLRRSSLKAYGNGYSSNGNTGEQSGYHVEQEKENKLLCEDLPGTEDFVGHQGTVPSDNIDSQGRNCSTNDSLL
Beta-adrenergic receptor kinase 1 (Homo sapiens), sequence (P25098 whole entry, looked up): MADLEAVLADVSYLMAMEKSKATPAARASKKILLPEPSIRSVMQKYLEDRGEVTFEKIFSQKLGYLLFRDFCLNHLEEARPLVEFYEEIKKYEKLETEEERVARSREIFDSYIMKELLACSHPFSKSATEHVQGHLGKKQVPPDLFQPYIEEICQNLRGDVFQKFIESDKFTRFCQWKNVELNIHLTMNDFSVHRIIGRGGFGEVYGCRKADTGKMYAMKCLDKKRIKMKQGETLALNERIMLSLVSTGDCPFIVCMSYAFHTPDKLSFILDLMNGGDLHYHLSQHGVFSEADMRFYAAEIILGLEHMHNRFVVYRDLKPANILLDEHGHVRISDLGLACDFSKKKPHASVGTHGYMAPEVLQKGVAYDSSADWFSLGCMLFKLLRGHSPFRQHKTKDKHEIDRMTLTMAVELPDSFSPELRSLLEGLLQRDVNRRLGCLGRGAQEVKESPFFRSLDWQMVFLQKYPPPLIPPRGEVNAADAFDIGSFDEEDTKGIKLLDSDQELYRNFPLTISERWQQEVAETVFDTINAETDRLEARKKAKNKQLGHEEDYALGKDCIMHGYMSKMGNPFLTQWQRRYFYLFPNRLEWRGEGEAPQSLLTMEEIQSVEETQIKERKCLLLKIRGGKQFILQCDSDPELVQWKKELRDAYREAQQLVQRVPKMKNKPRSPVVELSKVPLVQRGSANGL
AP-2 complex subunit beta (Homo sapiens), sequence (P63010 whole entry, looked up, the tested form may be a part, one chain of several): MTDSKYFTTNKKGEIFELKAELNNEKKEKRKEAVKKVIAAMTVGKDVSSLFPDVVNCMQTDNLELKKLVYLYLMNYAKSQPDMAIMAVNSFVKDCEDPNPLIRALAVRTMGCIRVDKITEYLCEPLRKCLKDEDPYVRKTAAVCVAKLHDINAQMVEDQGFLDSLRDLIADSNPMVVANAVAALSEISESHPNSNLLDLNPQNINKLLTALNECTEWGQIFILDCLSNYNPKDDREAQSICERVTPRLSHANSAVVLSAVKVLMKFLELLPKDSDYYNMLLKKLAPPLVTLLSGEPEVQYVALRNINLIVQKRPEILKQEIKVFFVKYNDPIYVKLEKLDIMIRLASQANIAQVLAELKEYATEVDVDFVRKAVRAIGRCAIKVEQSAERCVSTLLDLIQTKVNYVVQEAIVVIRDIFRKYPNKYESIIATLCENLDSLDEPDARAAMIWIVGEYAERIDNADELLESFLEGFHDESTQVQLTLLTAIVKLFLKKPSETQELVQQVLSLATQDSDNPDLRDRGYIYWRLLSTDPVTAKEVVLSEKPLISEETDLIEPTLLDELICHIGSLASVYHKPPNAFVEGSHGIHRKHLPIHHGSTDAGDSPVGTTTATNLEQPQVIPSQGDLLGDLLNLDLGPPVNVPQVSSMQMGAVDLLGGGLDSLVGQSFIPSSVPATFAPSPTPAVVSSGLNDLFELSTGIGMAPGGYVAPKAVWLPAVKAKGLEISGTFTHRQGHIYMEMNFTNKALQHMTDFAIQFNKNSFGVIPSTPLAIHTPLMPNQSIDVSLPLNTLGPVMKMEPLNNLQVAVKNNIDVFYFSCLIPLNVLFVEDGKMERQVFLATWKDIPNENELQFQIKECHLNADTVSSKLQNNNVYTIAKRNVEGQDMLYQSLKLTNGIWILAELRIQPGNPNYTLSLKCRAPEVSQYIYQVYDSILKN
ATP-binding cassette sub-family B member 6 (Homo sapiens), sequence (Q9NP58 whole entry, looked up): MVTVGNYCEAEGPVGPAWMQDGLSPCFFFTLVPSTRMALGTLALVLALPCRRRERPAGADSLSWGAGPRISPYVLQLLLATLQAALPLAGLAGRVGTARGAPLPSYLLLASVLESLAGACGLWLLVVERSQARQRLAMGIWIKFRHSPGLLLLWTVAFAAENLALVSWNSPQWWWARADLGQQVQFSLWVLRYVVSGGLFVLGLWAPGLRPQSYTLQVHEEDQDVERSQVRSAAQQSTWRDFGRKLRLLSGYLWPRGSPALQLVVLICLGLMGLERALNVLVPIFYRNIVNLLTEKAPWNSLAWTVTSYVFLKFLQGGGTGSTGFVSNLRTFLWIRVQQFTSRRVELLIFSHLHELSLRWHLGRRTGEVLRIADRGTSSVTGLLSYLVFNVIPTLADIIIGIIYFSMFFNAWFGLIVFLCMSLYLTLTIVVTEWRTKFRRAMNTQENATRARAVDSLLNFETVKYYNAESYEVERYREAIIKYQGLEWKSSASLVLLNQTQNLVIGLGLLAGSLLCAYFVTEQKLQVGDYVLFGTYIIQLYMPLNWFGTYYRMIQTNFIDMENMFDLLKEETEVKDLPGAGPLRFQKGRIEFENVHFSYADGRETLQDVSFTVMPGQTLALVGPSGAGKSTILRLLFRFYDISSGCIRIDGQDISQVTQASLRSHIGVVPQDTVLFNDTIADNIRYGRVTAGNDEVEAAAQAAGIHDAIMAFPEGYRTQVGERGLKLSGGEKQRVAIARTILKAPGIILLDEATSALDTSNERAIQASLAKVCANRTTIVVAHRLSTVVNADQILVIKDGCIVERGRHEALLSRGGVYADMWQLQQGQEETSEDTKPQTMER

Structure (SMILES) | percent of DMSO control GFP [1] | GFP response vs DMSO [2] | percent response of DMSO control [3] | GFP response vs DMSO [4] | GFP response, % of DMSO [5] | double positive events [6] | vesicle binding response [6] | inhibition [7] | superoxide response (% of plate) [8] | aptamer binding inhibition [9] | response [10] | inhibition [11] | response [12] | binding (% of control) [13] | efflux inhibition (fraction of control) [14] | inhibition [15] | differentiation response [16]
CC(C)(C)C(=O)Nc1cccc(OC(F)(F)C(F)Cl)c1 (stereo not given) | 105% (inactive) | 106% (inactive) | 105% (inactive) | 107% (inactive) | 113% (inactive) | 66.2% | 212% (inactive) | 25.3% (inactive) | 105% (inactive) | 4% (inactive) | -32.2% (inactive) | 8.53% (inactive) | 18.4% (active) | 99.5% (inactive) | -0.04 (inactive) | 5% (inactive) | 11.8% (inactive)
CC1CCCC(C)N1NC(=O)c1ccc(Cl)c(S(N)(=O)=O)c1 (stereo not given) | 88% (inactive) | 126% (inactive) | 91.3% (inactive) | 85.8% (inactive) | 96.3% (inactive) | 65.1% | 128% (inactive) | -3.24% (inactive) | 98.3% (inactive) | 3% (inactive) | -7.28% (inactive) | -5.07% (inactive) | -0.52% (inactive) | 101% (inactive) | 0.09 (inactive) | 10% (inactive) | -0.82% (inactive)
CCCCNc1ccc(C(=O)OCCN(C)C)cc1 | 101% (inactive) | 109% (inactive) | 98.9% (inactive) | 103% (inactive) | 97.3% (inactive) | 63.6% | 212% (inactive) | 5.77% (inactive) | 106% (inactive) | -1% (inactive) | -12.7% (inactive) | 5.38% (inactive) | -3.28% (inactive) | 101% (inactive) | -0.01 (inactive) | 15% (inactive) | 19.8% (inactive)
COc1ccc(S(=O)(=O)NCc2ccco2)c2ccccc12 | 100% (inactive) | 104% (inactive) | 88.2% (inactive) | 114% (inactive) | 87% (inactive) | 62.3% | 175% (inactive) | 7.76% (inactive) | 89.3% (inactive) | 3% (inactive) | -3.81% (inactive) | -4.99% (inactive) | 1.41% (inactive) | 96.3% (inactive) | -0.13 (inactive) | 7% (inactive) | 2.4% (inactive)
CC(=O)C1=C(O)C(=O)N(CC(=O)O)C1c1ccccc1Cl (stereo not given) | 93.5% (inactive) | 136% (inactive) | 88.6% (inactive) | 82.5% (inactive) | 90.3% (inactive) | 54.3% | 175% (inactive) | 10.3% (inactive) | 106% (inactive) | 4% (inactive) | -4% (inactive) | 1.11% (inactive) | 0% (inactive) | 100% (inactive) | -0.2 (inactive) | 13% (inactive) | -4.91% (inactive)
COc1cc(NC(=O)COc2ccccc2)c(OC)cc1NC(C)=O | 101% (inactive) | 133% (inactive) | 114% (inactive) | 94.6% (inactive) | 101% (inactive) | 59.7% | 216% (inactive) | -14.9% (inactive) | 93% (inactive) | 1% (inactive) | -3.81% (inactive) | -5.93% (inactive) | -0.91% (inactive) | 110% (inactive) | -0.42 (inactive) | 0% (inactive) | 5.73% (inactive)
CN(C)CCC=C1c2ccccc2CCc2ccccc21 | 93.9% (inactive) | 105% (inactive) | 93.9% (inactive) | 113% (inactive) | 95.4% (inactive) | 60.1% | 227% (inactive) | 6.4% (inactive) | 101% (inactive) | 2% (inactive) | -0.14% (inactive) | -8.77% (inactive) | 6.98% (inactive) | 101% (inactive) | -0.17 (inactive) | 6% (inactive) | -24.8% (inactive)
COCc1cc(=O)[nH]c(/N=C(\N)Nc2ccc(Oc3ccccc3)cc2)n1 | 96.9% (inactive) | 118% (inactive) | 83.4% (inactive) | 109% (inactive) | 97.8% (inactive) | 60.6% | 216% (inactive) | -1.79% (inactive) | 94.8% (inactive) | 2% (inactive) | 17.9% (inactive) | -1.38% (inactive) | -1.49% (inactive) | 99.3% (inactive) | 0.01 (inactive) | 12% (inactive) | 10.4% (inactive)
CNC(=O)Oc1ccc2c(c1)[C@]1(C)CCN(C)[C@@H]1N2C | 104% (inactive) | 102% (inactive) | 86% (inactive) | 112% (inactive) | 122% (inactive) | 62.8% | 183% (inactive) | 5.69% (inactive) | 98.7% (inactive) | 3% (inactive) | -21.5% (inactive) | -9.24% (inactive) | -0.59% (inactive) | 104% (inactive) | 0.12 (inactive) | 4% (inactive) | -4.99% (inactive)
CC(C)CN1CCN(Cc2cccn2-c2ccccn2)CC1CCO (stereo not given) | 90.9% (inactive) | 113% (inactive) | 103% (inactive) | 80.3% (inactive) | 95.9% (inactive) | 64.2% | 241% (inactive) | 22.9% (inactive) | 114% (inactive) | -2% (inactive) | -7.51% (inactive) | -9.17% (inactive) | 74.8% (active) | 102% (inactive) | 0.48 (active) | 16% (inactive) | 1.64% (inactive)
